Experimental data published in PubChem BioAssay (NCI).
The panel holds about 83,000 compounds, 20% with a hit somewhere; the sample as a whole holds those more often.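 The endpoint reported here, percent growth, reads 100 for growth as untreated, 0 for no net growth and -100 for all cells dead.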 Activity calls are given as the source filed them. The calls were made as follows: active = growth percent below 10; inactive = the rest.

How the values were obtained:
Experiment in all cases: NCI-60 one-dose screen, 48 h (100 = growth as untreated, 0 = no growth, -100 = all killed)
[1] = test system: HCT-15 colon; details: 10 µM unless noted
[2] = test system: SNB-75 CNS; details: 10 µM
[3] = test system: SNB-19 CNS; details: 10 µM unless noted
[4] = test system: U251 CNS; details: 10 µM unless noted
[5] = test system: PC-3 prostate; details: 10 µM unless noted
[6] = test system: SK-MEL-5 melanoma; details: 10 µM unless noted
[7] = test system: UACC-62 melanoma; details: 10 µM unless noted
[8] = test system: LOX IMVI melanoma; details: 10 µM unless noted
[9] = test system: SK-MEL-28 melanoma; details: 10 µM unless noted
[10] = test system: SK-MEL-2 melanoma; details: 10 µM unless noted
[11] = test system: EKVX NSCLC; details: 10 µM unless noted
[12] = test system: SN12C renal; details: 10 µM unless noted
[13] = test system: UO-31 renal; details: 10 µM unless noted
[14] = test system: TK-10 renal; details: 10 µM unless noted
[15] = test system: CAKI-1 renal; details: 10 µM unless noted
[16] = test system: A498 renal; details: 10 µM unless noted
[17] = test system: CCRF-CEM leukemia; details: 10 µM unless noted
[18] = test system: ACHN renal; details: 10 µM unless noted
[19] = test system: MOLT-4 leukemia; details: 10 µM unless noted

Measured: growth

COc1ccc(NC(=O)CSc2nc(-c3ccc(OC)c(OC)c3)cc(-c3cc(OC)c(OC)c(OC)c3)n2)cc1
inactive: [1] 100% | [2] 76% | [3] 91.3% | [4] 105% | [5] 88.6% | [6] 88.7% | [7] 92.2% | [8] 97.1% | [9] 108% | [10] 89% | [11] 108% | [12] 93.9% | [13] 35.4% | [14] 96.8% | [15] 83.8% | [16] 99.8% | [17] 101%

COc1ccccc1CNCCCN1C(=O)c2ccc3c4c(ccc(c24)C1=O)C(=O)N(CCCNCCCCNCCCN)C3=O
active: [1] -32.1% | [2] -79.7% | [3] -31.1% | [4] -51.8% | [5] -1.44% | [6] -99.3% | [7] -52% | [8] 1.41% | [9] -75.7% | [10] -54.6% | [11] -41% | [12] -32.8% | [14] -10.1% | [15] 7.3% | [16] -58.1% | [17] -19.1%

C=C(C)[C@@H]1C[C@@H]2Cc3ccc(Cl)c(C)c3N1O2
inactive: [1] 93% | [2] 93% | [3] 103% | [4] 92.6% | [5] 87.9% | [6] 89.1% | [7] 93.4% | [8] 98.8% | [9] 107% | [10] 96.4% | [11] 86.2% | [12] 97.3% | [13] 99.3% | [14] 53.8% | [18] 96.8% | [15] 89.8% | [16] 83.2%
active: [17] -68.9% | [19] -2.28%

Cn1c(=O)c2[nH]c(C3CC=CCC3)nc2n(C)c1=O (stereo not drawn)
inactive: [1] 106% | [2] 93.9% | [3] 100% | [4] 105% | [5] 87.6% | [6] 111% | [7] 96% | [8] 105% | [9] 117% | [10] 97.6% | [11] 113% | [12] 99.4% | [14] 112% | [18] 101% | [15] 118% | [16] 105% | [17] 104% | [19] 123%

COc1ccc2[nH]c(=O)c3c4ccccc4cn3c2c1
inactive: [2] 56.5% | [3] 27.9% | [6] 35.1% | [7] 28.2% | [9] 54.7% | [10] 50.5% | [11] 39.1% | [12] 21.5% | [14] 16.9% | [18] 23.2% | [16] 50.3%
active: [1] 9.19% | [4] 9.8% | [5] 7.65% | [8] 4.23% | [13] 9.09% | [17] -31.2% | [19] 6.08%

COc1ccc2c(c1)[nH]c(=O)c1c3cccc(F)c3cn21
inactive: [2] 76.2% | [3] 39.1% | [6] 27.6% | [7] 40.3% | [8] 38.8% | [9] 61.4% | [10] 63.3% | [11] 46.8% | [12] 39.3% | [13] 33.1% | [14] 46.8% | [18] 37.7% | [16] 59.3% | [19] 36.3%
active: [1] 9.78% | [4] 0.931% | [5] 2.38% | [17] -17.5%

O=c1cc/c(=N\Nc2ccccc2)c(=O)/c1=N/Nc1ccccc1
inactive: [1] 104% | [2] 106% | [3] 111% | [4] 104% | [5] 63.6% | [6] 87% | [7] 101% | [8] 89% | [9] 103% | [10] 126% | [11] 100% | [12] 112% | [13] 97.5% | [14] 170% | [18] 99.7% | [16] 93% | [17] 86.7% | [19] 106%

CC(C)OC(=O)N1CCOCC1
inactive: [1] 101% | [2] 86% | [3] 98.5% | [4] 101% | [5] 86.9% | [6] 106% | [7] 98.6% | [8] 102% | [9] 101% | [10] 101% | [11] 126% | [12] 97.7% | [14] 101% | [15] 105% | [16] 90.3% | [17] 102% | [19] 110%

COc1cc(Cn2cc3c(c2)-c2oncc2CC3)cc(OC)c1OC
active: [6] -36% | [8] 9.46% | [16] -1.56%
inactive: [1] 16.3% | [2] 45.5% | [3] 34.9% | [4] 17.2% | [5] 38.4% | [7] 41.9% | [9] 59.9% | [10] 23.7% | [11] 40.6% | [12] 30.2% | [14] 53.3% | [15] 20.8% | [17] 17.3% | [19] 17.6%

COc1cc2c(cc1O)CCN1C[C@@H](CC(C)C)[C@@H](O)C[C@@H]21
inactive: [1] 106% | [2] 107% | [3] 102% | [4] 92.1% | [5] 86.3% | [6] 107% | [7] 93.1% | [8] 97.8% | [9] 106% | [10] 98.1% | [11] 95.3% | [12] 94.3% | [14] 97% | [18] 103% | [15] 91.4% | [16] 107% | [17] 107% | [19] 95.4%

Nc1ncnc2c1c(-c1ccc(Oc3ccccc3)cc1)nn2C[C@@H]1SSC[C@@H]1O
inactive: [1] 64.6% | [3] 60.7% | [4] 37.5% | [5] 55.4% | [11] 25.2% | [12] 37.1% | [13] 13.7% | [18] 23.6% | [16] 43.8%
active: [2] 5.33% | [6] -86.4% | [7] -81.1% | [8] -20.5% | [9] 2.67% | [10] -57.5% | [17] -15% | [19] -38.1%

COc1ccc(C(=O)n2nc(/C=C/c3ccc(O)c(OC)c3)cc2/C=C/c2ccc(O)c(OC)c2)cc1
inactive: [3] 12.8% | [12] 12.8% | [14] 24.7% | [15] 20.4%
active: [1] 5.59% | [2] -16% | [4] 0.801% | [5] -9.28% | [6] -13.3% | [7] -0.825% | [8] 4.5% | [9] -8.32% | [10] -34.1% | [13] -1.75% | [18] 7.64% | [16] -14.8% | [17] -11.6%

COc1ccc2c(c1)OC1=C(C(=O)OC1)C2c1cc(OC)c2c(c1)OCO2 (stereo not drawn)
inactive: [1] 19.2% | [2] 36.5% | [3] 29% | [4] 19.9% | [5] 22% | [7] 39.7% | [8] 17.2% | [9] 64.4% | [10] 43.2% | [11] 51.2% | [12] 23.8% | [13] 41.6% | [14] 47.3% | [15] 42.7% | [16] 24.2% | [17] 16.3%
active: [6] -54.3% | [19] 5.79%

S=C1CC(=S)NC(=S)N1
inactive: [1] 116% | [2] 92.5% | [3] 96.1% | [4] 103% | [5] 107% | [6] 105% | [7] 100% | [8] 94.6% | [9] 108% | [10] 107% | [11] 107% | [12] 96.1% | [13] 88% | [14] 110% | [15] 101% | [16] 90.2% | [17] 105% | [19] 95.3%

COc1ccc2c(c1)[nH]c(=O)c1c3cc(C)c(C)cc3cn21
inactive: [2] 84.8% | [3] 25.6% | [6] 10.3% | [7] 42.5% | [11] 35.4% | [18] 17.5% | [16] 42%
active: [1] -87.5% | [4] -97.1% | [5] -54.9% | [8] -99.2% | [9] -7.4% | [10] -4.76% | [12] -43.6% | [13] -31.4% | [14] -34% | [17] -68.1% | [19] -10.9%

O=c1cc(Cc2ccc([N+](=O)[O-])cc2)[nH]c(=O)[nH]1
inactive: [1] 96.6% | [2] 94.4% | [3] 97% | [4] 103% | [5] 92.6% | [6] 109% | [7] 99.9% | [8] 103% | [9] 114% | [10] 94.6% | [11] 115% | [12] 98.4% | [13] 67% | [14] 97.9% | [18] 98.1% | [15] 110% | [16] 110% | [19] 94.9%

COc1ccc(C2=CC(c3cc(OC)c(OC)c(OC)c3)NC(=O)N2)cc1OC (stereo not drawn)
active: [2] 2.17% | [8] 7.04%
inactive: [1] 27.5% | [3] 38.1% | [4] 21.1% | [5] 51% | [6] 18.5% | [7] 44.5% | [9] 40% | [10] 20.7% | [11] 35.5% | [12] 23.7% | [13] 22.8% | [14] 12.8% | [16] 19.3% | [19] 17.9%
